Measured values reported in PubChem BioAssay (NCI).
Compounds without any hit were thinned out: in the full panel of roughly 83,000, 20% have a hit.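 Method: cells in 96-well plates; compound added at one concentration; 48 h incubation; percent growth measured; values under 10 scored active.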 Calls of active or inactive are those of the source.

Tests used:
Test in all cases: NCI-60 one-dose screen, 48 h (100 = growth as untreated, 0 = no growth, -100 = all killed)
Settings in all cases: 10 µM
T-47D breast = tested on: T-47D breast
BT-549 breast = tested on: BT-549 breast
MDA-MB-435 melanoma = tested on: MDA-MB-435 melanoma
SW-620 colon = tested on: SW-620 colon
MCF7 breast = tested on: MCF7 breast
HCT-116 colon = tested on: HCT-116 colon
HCC-2998 colon = tested on: HCC-2998 colon
KM12 colon = tested on: KM12 colon

Measured: growth

CO[C@H]1CC(O[C@@H]2/C(C)=C/C[C@@H]3C[C@@H](C[C@]4(C=C[C@H](C)[C@@H](C5CCCCC5)O4)O3)OC(=O)[C@@H]3C=C(C)[C@@H](O)[C@H]4OC/C(=C\C=C\[C@@H]2C)[C@]43O)O[C@@H](C)C1O[C@H]1C[C@H](OC)[C@@H](O)[C@H](C)O1 (some centres undefined)
active: T-47D breast -51.2% | BT-549 breast -68.9% | MDA-MB-435 melanoma -97.1% | SW-620 colon -92.7% | MCF7 breast -24.1% | HCT-116 colon -98.1% | HCC-2998 colon -92.3% | KM12 colon -88.6%

C[C@]12CC[C@@H]3c4ccc(OS(=O)(=O)O)cc4CC[C@H]3[C@@H]1CC[C@@H]2NS(=O)(=O)c1ccc(-c2ccccc2)cc1
inactive: T-47D breast 49.8% | BT-549 breast 53.9% | MDA-MB-435 melanoma 69.4% | SW-620 colon 75.3% | MCF7 breast 30.2% | HCT-116 colon 36.2% | HCC-2998 colon 80.9% | KM12 colon 60.5%

COc1ccc2c(c1)C(CC(=O)NN)CCC2 (centres undefined)
inactive: T-47D breast 105% | BT-549 breast 103% | MDA-MB-435 melanoma 103% | SW-620 colon 106% | MCF7 breast 95.6% | HCT-116 colon 104% | KM12 colon 105%

COc1ccc(-c2nn(-c3cccc(Cl)c3)cc2/C=C2\NC(=S)N(c3ccc(Cl)cc3)C2=O)cc1
inactive: T-47D breast 11.9% | SW-620 colon 40.8% | MCF7 breast 19.3% | HCC-2998 colon 23.2% | KM12 colon 26.6%
active: BT-549 breast -13% | MDA-MB-435 melanoma 7.26% | HCT-116 colon 0.814%

CC(=O)/C(=C/c1ccc(Br)cc1)C(=O)c1ccccc1
inactive: T-47D breast 86.5% | BT-549 breast 96.9% | MDA-MB-435 melanoma 65.9% | SW-620 colon 58.2% | MCF7 breast 43.4% | HCT-116 colon 12.2% | KM12 colon 58.6%

CC(C)(C)OC(=O)N1CCc2c(sc3ncnc(N/N=C/c4cccc5ccccc45)c23)C1
inactive: T-47D breast 12.6% | BT-549 breast 58.7% | SW-620 colon 27.3% | HCT-116 colon 10.5% | HCC-2998 colon 37.1% | KM12 colon 23.4%
active: MDA-MB-435 melanoma -11.7% | MCF7 breast 2.21%

OC(CNc1ccnc2cc(Cl)ccc12)CNC1CCCCC1 (centres undefined)
inactive: T-47D breast 65.6% | BT-549 breast 70% | MDA-MB-435 melanoma 52.5% | SW-620 colon 92.9% | MCF7 breast 75.7% | HCT-116 colon 68.9% | HCC-2998 colon 64.3% | KM12 colon 83.5%

CCOC(=O)C1C(C(=O)OCC)C2C(=O)C3C(C(=O)OCC)C(C(=O)OCC)C3C(=O)C12 (centres undefined)
inactive: T-47D breast 100% | BT-549 breast 109% | MDA-MB-435 melanoma 105% | SW-620 colon 111% | MCF7 breast 99.8% | HCT-116 colon 104% | HCC-2998 colon 107% | KM12 colon 109%

COc1cc(C)ccc1Oc1nc(Nc2ccc(N3CCOCC3)cc2)ncc1NC(=O)Nc1cc(C(F)(F)F)cc(C(F)(F)F)c1
inactive: T-47D breast 81.9% | BT-549 breast 78.3% | MDA-MB-435 melanoma 81.5% | SW-620 colon 82.6% | MCF7 breast 69.3% | HCT-116 colon 22.6% | HCC-2998 colon 101% | KM12 colon 63.5%

NC(N)=N/N=C(\c1ccccc1)C(O)c1ccccc1 (centres undefined)
inactive: T-47D breast 89.9% | BT-549 breast 103% | MDA-MB-435 melanoma 107% | MCF7 breast 94.9% | HCT-116 colon 100% | HCC-2998 colon 100% | KM12 colon 105%

C[C@@H](O)[C@H]1C(=O)N2C(C(=O)O)=C(SCCN=CN)C[C@H]12
active: T-47D breast -6.42% | SW-620 colon -0.331% | MCF7 breast -6.51% | HCT-116 colon -24.8% | HCC-2998 colon 0.878% | KM12 colon 9.33%
inactive: BT-549 breast 18.9%

O=C(N/N=C/c1ccc(Cl)cc1)c1ccccc1Nc1cccc(C(F)(F)F)c1
inactive: T-47D breast 109% | BT-549 breast 60.2% | SW-620 colon 79.6% | MCF7 breast 85.2% | HCT-116 colon 66.1% | HCC-2998 colon 103%

O=[N+]([O-])c1ccc(NCSc2ccc(Cl)cc2)cc1
inactive: T-47D breast 92.8% | BT-549 breast 71.5% | MDA-MB-435 melanoma 109% | MCF7 breast 95% | HCT-116 colon 86.3%

NS(=O)(=O)c1ccc(N2N=C(c3ccccc3)CCC2=O)cc1
inactive: T-47D breast 102% | BT-549 breast 223% | SW-620 colon 109% | MCF7 breast 95.4% | HCT-116 colon 86.8% | HCC-2998 colon 97% | KM12 colon 188%

Cc1ccc(-n2c(C)nn3c(=O)c4c5c(sc4nc23)CN(C)CC5)cc1
inactive: T-47D breast 81.3% | BT-549 breast 97.6% | SW-620 colon 104% | MCF7 breast 92.3% | HCT-116 colon 93.5% | HCC-2998 colon 97.2% | KM12 colon 96%

COc1ccc(/C(C#N)=C/c2ccccc2OC)cc1
inactive: T-47D breast 26% | BT-549 breast 37.1% | SW-620 colon 22.8% | MCF7 breast 14.8% | HCT-116 colon 18.1% | HCC-2998 colon 50.2% | KM12 colon 32.2%

O=C1c2c(c3c4ccccc4n(CCCCCCN4CCOCC4)c3c3[nH]c4ccccc4c23)C(=O)N1O
inactive: T-47D breast 79.9% | BT-549 breast 91.9% | HCC-2998 colon 87.8% | KM12 colon 78%
active: SW-620 colon 4.79% | MCF7 breast 6.49% | HCT-116 colon -16%

CC(=O)OC1CC2C(C)(C)CCC[C@]2(C)C2=C1C(O)=C(C(C)C)C(=O)C2=O (some centres undefined)
active: T-47D breast 0.0935% | BT-549 breast -21.9% | MDA-MB-435 melanoma -37.9% | SW-620 colon -51% | HCT-116 colon -8.31% | HCC-2998 colon -76.1% | KM12 colon -77.7%

Nc1cc(-c2ccc(Cl)cc2)nn1-c1nc2ccccc2nc1Cc1ccccc1
inactive: T-47D breast 85.5% | BT-549 breast 90.5% | MDA-MB-435 melanoma 86.8% | MCF7 breast 85.3% | HCT-116 colon 72.8% | HCC-2998 colon 94.8%

C=C1CCC2(C#N)[C@H]3[C@H](CC[C@@H]2C)[C@@H](C)C[C@@H](CC(C)(C)NC(=O)CN2CCC2=O)[C@H]13 (some centres undefined)
inactive: T-47D breast 12.5% | BT-549 breast 55.3% | SW-620 colon 74.6% | MCF7 breast 35.2% | HCT-116 colon 39% | HCC-2998 colon 41.1% | KM12 colon 42.7%

O=C(CCCSc1nc(-c2ccccc2)cc(-c2ccc(Cl)cc2)n1)NO
inactive: T-47D breast 23.3% | BT-549 breast 38.6% | SW-620 colon 17.4% | HCT-116 colon 11.9% | HCC-2998 colon 12.7% | KM12 colon 24.7%
active: MCF7 breast 4.12%

CCNc1nc(C(F)(F)F)nc2c1sc(=S)n2-c1ccccc1
inactive: T-47D breast 73.9% | BT-549 breast 95.2% | SW-620 colon 106% | MCF7 breast 96.4% | HCT-116 colon 94.3% | HCC-2998 colon 115% | KM12 colon 89.2%

COc1ccc2c(c1)CC=C1[C@@H]2CC[C@]2(C)C(=O)/C(=N/O)C[C@@H]12
inactive: T-47D breast 90.2% | BT-549 breast 88.8% | MDA-MB-435 melanoma 90.5% | SW-620 colon 78.4% | HCT-116 colon 61.9% | HCC-2998 colon 79.7% | KM12 colon 92.6%

COc1ccc(/C=C/c2nnc(/C=C/c3ccc(OC)c(OC)c3)o2)cc1OC
inactive: T-47D breast 19.5% | BT-549 breast 25.5% | SW-620 colon 18.1% | MCF7 breast 22.8% | HCC-2998 colon 54.9% | KM12 colon 33.7%
active: HCT-116 colon 4.83%

O=c1oc2c(cc1-c1ccc(F)cc1)C(O)Oc1ccccc1-2 (centres undefined)
inactive: T-47D breast 87.4% | BT-549 breast 87.6% | SW-620 colon 45.4% | MCF7 breast 55.2% | HCC-2998 colon 48.6% | KM12 colon 45.3%
active: MDA-MB-435 melanoma 3.53%

Cc1nn(-c2ccccc2)c2nc(Cl)c(C=O)c(-c3ccccc3)c12
inactive: T-47D breast 83.5% | BT-549 breast 86% | SW-620 colon 72.1% | MCF7 breast 90.6% | HCC-2998 colon 77.5% | KM12 colon 78.3%
active: HCT-116 colon 4.57%

COc1ccc2nc3cc(Cl)ccc3c(N)c2c1
active: T-47D breast -82% | BT-549 breast -95.6% | MDA-MB-435 melanoma -74.2% | SW-620 colon -70.2% | HCT-116 colon -99.2% | HCC-2998 colon -99% | KM12 colon -84.3%

CCOc1ccccc1/C=N\N=C(\N)N/N=C/c1ccccc1OCC
inactive: T-47D breast 14.8% | BT-549 breast 36% | HCT-116 colon 24.9%
active: MDA-MB-435 melanoma -3.3% | MCF7 breast 8.26%

COc1cc2cc(Oc3ccc(NC(=O)Nc4ccc(Cl)c(Cl)c4)cc3)c(C)nc2cc1OC
inactive: T-47D breast 60.9% | BT-549 breast 28.1% | SW-620 colon 23.4% | MCF7 breast 13.8% | HCT-116 colon 10.5% | HCC-2998 colon 37.6% | KM12 colon 13.9%

COc1ccc(-c2cc(-c3ccc(Cl)cc3)nc(SCCCC(=O)NO)n2)cc1OC
active: SW-620 colon 9.88% | MCF7 breast 1.13% | HCT-116 colon 5.45% | HCC-2998 colon -50.7%
inactive: T-47D breast 15% | BT-549 breast 30.4% | KM12 colon 21.7%

CCn1cc(CNc2ccc(C(=O)Nc3ccc4ccccc4c3)cc2)c(C)n1
inactive: SW-620 colon 87.6% | MCF7 breast 49% | HCT-116 colon 40.5% | HCC-2998 colon 81.5% | KM12 colon 55.5%
active: T-47D breast 6.54% | BT-549 breast 9.81%

OCC1OC2C(NC(=S)N2c2ccccc2)C(O)C1O (centres undefined)
inactive: T-47D breast 108% | BT-549 breast 106% | SW-620 colon 98.4% | MCF7 breast 103% | HCT-116 colon 111% | HCC-2998 colon 104% | KM12 colon 103%

Cc1ccc(Cl)cc1NC(=O)CCl
inactive: T-47D breast 77.6% | BT-549 breast 57.2% | SW-620 colon 73.7% | MCF7 breast 67.8% | HCT-116 colon 62.9% | HCC-2998 colon 114% | KM12 colon 96.1%

COc1ccc(-c2nn(-c3cccc(Cl)c3)cc2-c2c(C#N)c(N)n(N)c(=O)c2C#N)cc1
inactive: T-47D breast 48.7% | BT-549 breast 58% | SW-620 colon 83% | MCF7 breast 47.5% | HCT-116 colon 45.7% | HCC-2998 colon 93.4% | KM12 colon 62.3%
